From PubChem BioAssay
In the library only some 2.4% were active in any assay of this set; here they are far more common.
CHO-K1 Ca antag: M1 antagonist counterscreen hit in parental CHO-K1 cells; inhibition, % at 3 µM; ATP-induced calcium, Fluo-8 fluorescence; 360,000 tested, 0.6% active; AID 602250;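 active means inhibition above a per-plate cutoff, the plate's mean sample inhibition plus 3 SD, cut at about 24% in these data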;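 further: 0% = DMSO plus EC80 ATP and 100% = DMSO alone without ATP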
M1 antag: antagonists of human M1 muscarinic receptor; inhibition, % at 3 µM; 360,000 tested, 1.3% active; P11229; CHO-K1 hM1, Fluo-8 calcium fluorescence, ACh EC80 antagonist;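 active means percent inhibition above its own plate's cutoff, namely the mean of that plate's compound wells plus 3 SD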;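 further: peak over basal fluorescence ratio during 140 s after agonist addition; 0% = ACh EC80 plus DMSO and 100% = DMSO alone without agonist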
Target sequence (P11229 whole entry, looked up): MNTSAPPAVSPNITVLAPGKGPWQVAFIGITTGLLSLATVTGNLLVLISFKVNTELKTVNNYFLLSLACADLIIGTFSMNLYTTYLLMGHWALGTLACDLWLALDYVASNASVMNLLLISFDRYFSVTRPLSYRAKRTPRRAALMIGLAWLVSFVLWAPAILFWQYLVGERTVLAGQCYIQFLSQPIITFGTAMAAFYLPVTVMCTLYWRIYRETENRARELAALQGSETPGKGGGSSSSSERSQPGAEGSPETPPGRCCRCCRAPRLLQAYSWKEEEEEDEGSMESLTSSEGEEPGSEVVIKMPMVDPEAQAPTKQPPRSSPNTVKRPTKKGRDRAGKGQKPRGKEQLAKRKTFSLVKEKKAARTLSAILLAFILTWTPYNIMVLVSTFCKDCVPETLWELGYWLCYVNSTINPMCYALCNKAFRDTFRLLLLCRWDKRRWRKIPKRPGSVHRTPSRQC
M1 ag: agonists of human M1 muscarinic receptor. CHO-K1 hM1, Fluo-8 calcium fluorescence, agonist mode; 0% DMSO, 100% acetylcholine EC100. P11229. 360,000 tested, 0.33% active. activation, % at 3 µM;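 active means activation above the run's mean compound activation plus 3 SD, cut at about 16% in these data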;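 further: peak over basal fluorescence ratio within a 140 s kinetic read after compound addition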
M1 ag parental: M1 agonist counterscreen hit in parental CHO-K1 cells. activation, % at 3 µM. AID 602248. Fluo-8 calcium fluorescence; scaled to maximal ATP response, vehicle zero. 360,000 tested, 0.48% active; in the data active means activation above about 15%;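 further: untransfected CHO-K1 host cells lacking M1 receptor as counterscreen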
CHRM1 PAM: positive allosteric modulators of human M1 muscarinic receptor; P11229; AID 588819; CHO-K1 hM1, Fluo-8 calcium fluorescence, ACh EC20; 0% = ACh EC20, 100% = maximal ACh; 360,000 tested, 0.088% active; activation, % at 3 µM; in the data active means activation above about 19%, passing the limit was not always enough
M1 PAM parental: nonselective activator or artifact in parental CHO-K1 calcium assay | AID 602247 | ATP EC20, Fluo-8 calcium fluorescence; 0% at ATP EC20, 100% at ATP max | 360,000 tested, 0.02% active | activation, % at 3 µM;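 active means activation above the run cutoff, the mean activation of all test compounds plus 3 SD, cut at about 40% in these data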;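 further: peak over basal fluorescence ratio in a 140 s read after ATP addition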
* hit, by the source's call.

SMILES	CHO-K1 Ca antag	M1 antag	M1 ag	M1 ag parental	CHRM1 PAM	M1 PAM parental
Cc1cccc(OCC(=O)Nc2ccc3c(c2)nc(CCN2CCN(c4ccccn4)CC2)n3C)c1	13	88*	3	12	-22	-16
COc1ccc(N2CCN(C(CNC(=O)CC(C)(C)C)c3ccc4c(c3)OCO4)CC2)cc1 (stereo not drawn)	-15	31*	-13	1	-38	-16
c1ccc(Cc2noc(CN3CCN(Cc4ccc5c(c4)OCO5)CC3)n2)cc1	-2	4	-14	0	-8	4
CN(C)CCNC(=O)/C=N/O	0	1	26*	0	-9	-1
C=CCC1(CC=C)CCCN1C(=O)c1cc(COc2cccc(OC)c2)on1	2	18	-3	2	-9	-22
CC(O)(C#CCN1CCCCCC1)c1ccccc1 (stereo not drawn)	-5	41*	-9	4	-30	16
N#CC1=C(N)OC2=C(C(=O)CC(c3ccccc3)C2)C1c1ccc2c(c1)OCO2 (stereo not drawn)	-9	62*	-13	0	-26	21
CCN=C(NCC)SC1CC(=O)N(c2ccc(F)cc2)C1=O (stereo not drawn)	14	35*	0	6	-18	5
CCCC(CCC)C(=O)OC1C[C@H]2CC[C@@H](C1)[N+]2(C)C (stereo partly drawn)	-1	98*	-7	0	-26	6
O=C(Nc1ccc(S(=O)(=O)N2CCCCC2)cc1)c1ccccc1Cl	-10	-11	-4	2	11	21
COc1ccc(/C=C/c2c(-c3ccc(OC)cc3)sc3cc(OC)c(OC)cc23)cc1	-24	-10	-2	1	3	10
CC(O)(C#CCN1CCCCC1)c1ccccc1 (stereo not drawn)	-2	30	-8	0	-19	-1
CCCC(C)C(=O)Nc1ncc(S(=O)(=O)c2ccc([N+](=O)[O-])cc2)s1 (stereo not drawn)	14	28	40*	36*	-5	6
O=C(CCC(F)(F)F)N1CCC(CO)(CCc2ccccc2)CC1	6	-10	-1	0	-5	-16
CCN(c1ccccc1)S(=O)(=O)c1ccc(NC(=O)c2nc(S(C)(=O)=O)ncc2Cl)cc1	18	35	1	6	-9	-9
CCOC(=O)C1CCCN(CCC(=O)Nc2cc(C)cc(C)c2)C1 (stereo not drawn)	-13	5	21*	0	-6	15
CCN(CC)CCC(c1ccc(N(C)C)cc1)c1c(O)cc(OC)cc1OC (stereo not drawn)	-3	-5	-9	2	7	12
CCCN(CC1CC1)C(=O)CSc1ncnc2sccc12	-9	-3	-5	1	1	11
CN(CCc1cn[nH]c1)Cc1nc(C(c2ccccc2)c2ccccc2)no1	-6	-3	-14	1	6	18
Clc1ccccc1CN(Cc1ccccc1)c1ncnc2nc[nH]c12	3	-5	-4	2	-6	16
COc1ccccc1CNC(=O)CCC(=O)N1CC(C)Sc2ccccc21 (stereo not drawn)	10	2	0	1	7	-6
O=c1[nH]c(=S)[nH]c2nc(-c3cccs3)cc(C(F)(F)F)c12	-9	0	-4	1	1	6
CC1=C(C#N)C(C)(C)C(C#N)=C(C)N1	-10	-5	-1	1	5	6
O=C(NCc1ccccc1)C(c1ccccc1)N(Cc1ccc2c(c1)OCO2)C(=O)Cc1cccs1 (stereo not drawn)	6	45*	1	4	-15	4
CC(Oc1ccc(C#N)cc1)C(=O)Nc1ccc(-n2cnnn2)cc1 (stereo not drawn)	2	23	17*	7	-12	-30
Cc1ccc(S(=O)(=O)/N=C2/NC(=O)/C(=C/c3cc([N+](=O)[O-])ccc3O)S2)cc1	15	29	32*	20*	-15	-21
Cc1ccc2c(c1)[C@H]1[C@H](CO2)[C@H](c2ccccc2)[C@]2(C)C(=O)Nc3ccc(Cl)cc3C(=O)N12	-16	35*	-6	1	-22	9
Cc1ccc(Nc2nnns2)cc1	0	0	-2	0	5	9
